The entries come from a sample that favours hits as a whole.
NS1 inh – blocks influenza NS1 protein function | Potency, µM (series often up to 46.1 µM) | 270,000 compounds, 0.4% hits | AID 2326; further: actives are rising curves; nearly all actives have a fitted effect of over 50% in size
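OD600 was taken as the measure of yeast growth restored by compound in an NS1-expressing S. cerevisiae strain. Cells had been washed out of glucose medium and diluted 1:100 into galactose -URA medium, pH 6.0.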
Cycloheximide cs – counter-screen hit for Shiga toxin inhibitors, cycloheximide | max response, % | 300,000 compounds, 12% hits | cell reporter, cycloheximide protein synthesis inhibition counterscreen | AID 2314; in the data active means max response mostly above about 13%, no sharp cut-off; inactive means mostly below about 14%; further: read at 38.3 µM for the half of the compounds with a filed dose
Tb PYK inh – blocks Trypanosoma brucei pyruvate kinase; TbPYK enzyme, Kinase-Glo Plus ATP luminescence, 45 min; 410,000 compounds, 0.12% hits; Potency, µM (top dose mostly 76.8 µM), most hits filed as inhibitors; Q57TT1; active means well fitted curve in the direction sought with a large enough effect; inconclusive means small, poorly fitted or top-dose-only effect, or another doubt; inactive means no such curve, though single readings can be large; an effect the other way counts as inactive or inconclusive; further: nearly all actives have a fitted effect of over 50% in size
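Activity of T. brucei pyruvate kinase was followed by Kinase-Glo Plus luminescence after the enzyme reacted 45 min at room temperature with 130 uM ADP (final) and substrate. Test compounds were added before ADP at multiple concentrations.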
SARS PLpro yeast – blocks SARS-CoV papain-like protease in a yeast assay; Potency, µM (highest dose often 32.9 µM), most hits filed as activators; S. cerevisiae expressing SARS-CoV PLpro, growth rescue; AID 485353; 330,000 compounds, 0.19% hits; further: nearly all actives have a fitted effect of over 55% in size
Shiga toxin inh – blocks Shiga toxin action in Vero cells; Vero cells, Shiga toxin protein synthesis inhibition reporter; inhibition, % at 38.7 µM; 290,000 compounds, 9.2% hits; AID 2315; in the data active means inhibition mostly above about 28%, no sharp cut-off; inactive means mostly below about 43%
LmPK inhibitor – inhibitors of Leishmania mexicana pyruvate kinase; Q27686; purified LmPK, Kinase-Glo ATP luminescence, 1 h; Potency, µM (doses to about 57.5 µM), usual class: inhibitors; 290,000 compounds, 0.37% hits; active means well fitted curve in the direction sought with a large enough effect; inconclusive means small, poorly fitted or top-dose-only effect, or another doubt; inactive means no such curve, though single readings can be large; an effect the other way counts as inactive or inconclusive
Target sequence (Q27686 whole entry, looked up): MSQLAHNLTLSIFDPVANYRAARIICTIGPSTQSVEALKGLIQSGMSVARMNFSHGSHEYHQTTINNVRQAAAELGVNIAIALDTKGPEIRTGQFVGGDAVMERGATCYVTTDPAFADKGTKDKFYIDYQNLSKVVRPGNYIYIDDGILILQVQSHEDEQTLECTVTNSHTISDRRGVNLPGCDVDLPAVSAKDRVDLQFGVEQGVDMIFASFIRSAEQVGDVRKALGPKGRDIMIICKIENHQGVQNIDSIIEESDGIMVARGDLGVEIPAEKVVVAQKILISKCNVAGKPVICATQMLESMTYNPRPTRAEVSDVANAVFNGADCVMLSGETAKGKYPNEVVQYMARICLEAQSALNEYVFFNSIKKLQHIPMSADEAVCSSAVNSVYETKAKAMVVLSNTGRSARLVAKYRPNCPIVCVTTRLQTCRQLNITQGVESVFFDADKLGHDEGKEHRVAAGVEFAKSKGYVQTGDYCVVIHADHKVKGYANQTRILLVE
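Purified LmPK (0.1 nM) with 0.5 mM PEP and 0.1 mM ADP in imidazole buffer pH 7.2 with MgCl2/KCl, 1 h at room temperature. ATP formed was read by luciferase luminescence and normalized to no-enzyme and uninhibited controls.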
A number is an active result; n = inactive; u = inconclusive; x = no result shown; + = active, no number; ! = not confirmed by another sample; [ ] = remark or other dose. Unless noted, the call rests on the fitted dose curve.

SMILES	NS1 inh	Cycloheximide cs	Tb PYK inh	SARS PLpro yeast	Shiga toxin inh	LmPK inhibitor
Cc1cccc(NC(=S)NNC(=O)c2ccc3c(c2)OCO3)c1	n	116.3	n	n	49.2	n
COc1ccccc1N1CCN(C(=O)C2CCN(S(=O)(=O)c3cnc[nH]3)CC2)CC1	x	x	n	x	x	x
CC(C)CCOc1ccc(N)cc1	x	12	x	x	24	x
C=CCNCCOc1ccc(C)cc1[N+](=O)[O-]	n	n	n	n	n	n
Cc1cccc(NC(=O)C2C3C=CC(O3)C2C(=O)O)c1 (configuration not stated)	n	n	x	n	n	n
Cc1ccccc1C(=O)c1cccn1CC(=O)NCCC1=CCCCC1	x	25	n	n	n	n[11.5 µM]
CC1(c2ccc(OC(F)F)cc2)NC(=O)N(CC(=O)Nc2ccc3[nH]c(=O)[nH]c3c2)C1=O (configuration not stated)	x	x	n	n	x	x
O=C(CSc1ccc(Br)cc1)Nc1ccccc1Oc1ccccc1	n	n	n	n	n	n
c1ccc2[nH]c(CSc3nccs3)nc2c1	n	23	n	n	75	n
O=C(N/N=C\c1ccncc1)c1ccccc1O	x	n	n	n	n	n
O=C(/C=C/c1ccccc1)C1C(=O)c2ccccc2C1=O	n	33	n	n	42	n
Cc1cc(NC(=O)c2cccc(S(=O)(=O)N3CCCCCC3)c2)n(-c2ccccn2)n1	n	n	n	n	n	n
COC(=O)c1ccc(CN2C(=O)NC(Cc3c[nH]c4ccccc34)C2=O)cc1 (configuration not stated)	n	37.0	n	n	118.1	n
O=C(Nc1nc2ccccc2[nH]1)C1CCC1	x	42	n	n	108	u
COc1ccc(NC2=CC(c3ccc(OC)c(OC)c3)N(c3ccc(OC)cc3)C2=O)cc1 (configuration not stated)	8.9µM	n	n	u	n	n
COc1ccc(S(=O)(=O)Nc2nnc(Cc3ccc(OC)c(OC)c3)s2)cc1	n	9.2	n	n	n	n
CCOCCCNC(=O)CN1N=C(c2ccc(C)cc2)CCC1=O	n	n	n	n	n	n
CC(OC(=O)/C=C/c1ccccc1)C(=O)Nc1ccc2c(c1)OCCO2 (configuration not stated)	x	x	n	n	x	x
Cc1csc(SCC(=O)c2cc(C)n(Cc3cccs3)c2C)n1	n	16.8	n	n	31.6	n
O=C(/C=C/Nc1ccc(F)c(F)c1)c1ccc(Br)cc1	n	57	n	n	93	n
O=C(NNC(=O)c1ccco1)c1ccco1	x	x	n	x	x	x
CCOC(=O)c1c(C)[nH]c(C)c1S(=O)(=O)NCc1ccccc1C	n	n	n	n	n	n
O=C(Nc1ccccc1N1CCOCC1)c1ccc(N2CCOCC2)c([N+](=O)[O-])c1	x	n	n	n	n	n
Cc1ccc2c(c1)CC1(CN2C)C(=O)OC2(CCCCC2)OC1=O	n	n	n	n	n	14µM
NC(=O)[C@@H]1CCCN1C(=O)C(Cc1cnc[nH]1)NC(=O)C1CCC(=O)N1 (some centres not stated)	x	n	x	x	n	x
SMILES	NS1 inh	Cycloheximide cs	Tb PYK inh	SARS PLpro yeast	Shiga toxin inh	LmPK inhibitor
Cc1ccc(-c2csc(NC(=O)c3cccc(S(=O)(=O)N4CCN(C)CC4)c3)n2)cc1	n	n	n	n	n	n
COc1ccc(/C=C2\CCC/C(=C\C=N\N(C)C)C2=O)cc1	x	27.7	n	n	n	n
N#Cc1cnc(Nc2nc3ccccc3o2)nc1-c1ccccc1	n	n	n	n	n	n
CCOc1ccc(CCNC(=O)c2cnc3c(-c4ccc(F)cc4)c(C)nn3c2C)cc1OCC	x	x	n	x	x	x
COc1ccc(C2Nc3ccccc3C(=O)N2Cc2ccco2)cc1COc1ccc([N+](=O)[O-])cc1 (configuration not stated)	n	n	n	n	n	n
CCOc1ccc(NC(=O)CSc2nnc(C3CC3)n2C)cc1	n	n	n	n	n	n
COc1ccccc1N1CCN(C(=O)/C=C/c2ccco2)CC1	n	28.0	n	n	37.1	n
Cc1ccc(NC(=O)/C=C/c2ccc3c(c2)OCO3)cc1S(=O)(=O)N1CCOCC1	n	13	n	n	n	n
CC(C)(C)c1ccc(C(=O)N2CCN(c3nc4ccccc4o3)CC2)cc1	n	n	n	n	n	n
CC(C)CCNC(=O)c1ccc2nc[nH]c2c1	n	24	n	n	n	n
CCN(CC)c1cc(C)nc2nc(-c3ccc(C)cc3)nn12	x	x	n	x	x	x
COc1ccc(CCNC(=S)NC(=O)c2ccc(Br)cc2)cc1OC	n	n	n	n	n	n
O=C(Nc1nc(-c2cccs2)cs1)C1=COCCO1	n	40	n	n	68	u
O=C(Nc1cccc2cccnc12)c1ccccc1	x	24.8	x	x	43.3	x
Cc1cccc(Nc2nc(-c3ccc(F)c(C)c3)cs2)n1	n	49	n	n	113	n
Cn1nc(-c2ccccc2)cc1NC(=O)Nc1ccccc1F	n	36	n	n	n	n
Cc1ccc2c(c1)c1cccc3c1n2CCN3CCC(N)=O	n	34	n	n	190	n
CCC(=O)NCc1ccc(-c2nc3ncccc3o2)cc1	n	16	n	n	n	n
CCc1ccccc1S(=O)(=O)Cc1ccc(C(=O)NCCc2ccc(Cl)cc2)o1	x	x	n	x	x	x
CN1CCC(C)(C(=O)Nc2ccc3c(c2)OCCO3)C1 (configuration not stated)	x	x	n	x	x	x
COc1cc(OC)cc(C(=O)Nc2nc3ccc(S(C)(=O)=O)cc3s2)c1	x	n	n	n	52.2	n
CCCCOc1ccc(-c2cc(C(=O)NNC(=S)NCC)c3ccccc3n2)cc1	n	n	n	n	n	n
COc1ccc([C@@H](C)NC(=O)c2ccc3oc(C(C)C)nc3c2)cc1	n	50	n	x	74	n
COc1ccc(NC(=O)CNC(=O)C2CCCCC2)cc1	n	22	n	n	n	n
Cc1cc(NCc2ccco2)nc2cc(O)ccc12	n	n	n	n	n	n
SMILES	NS1 inh	Cycloheximide cs	Tb PYK inh	SARS PLpro yeast	Shiga toxin inh	LmPK inhibitor
Cc1nc(CSc2nnc(N)s2)cs1	x	n	n	n	n	n
Cc1ccc2c(Cl)c(C(=O)Nc3ccc4c(c3)OCO4)sc2c1	n	19	n	n	91	n
CC(C)Oc1ccc(C(=O)Nc2nc3ccccc3[nH]2)cc1	n	25	n	n	n	n
O=C(CCS(=O)(=O)c1cccc2nonc12)Nc1ccc(F)cc1F	x	x	n	x	x	x
CCOc1ccccc1NC(=S)Nc1ncccc1C	n	n	n	n	n	n
O=C(c1cccs1)N1CCN(c2cc(Cl)ccc2Cl)CC1	n	n	n	n	n	n
Cc1ccc(C(=O)NCC(=O)OCc2csc(-c3ccccc3)n2)cc1	n	36	n	n	70	n
Cc1ccc(NC(=O)c2ccc(C(C)(C)C)cc2)cc1[N+](=O)[O-]	n	43	n	n	12	n
O=C(Cc1cccs1)NCc1ccccc1	n	n	n	n	n	n
O=C1C2C3C=CC(CO)(O3)C2C(=O)N1c1ccccc1-c1ccccc1 (configuration not stated)	n	n	u	n	n	18µM
CCOc1ccc(C=C2SC(=O)N(CCN)C2=O)cc1	x	n	x	x	n	x
COc1ccc(-c2noc(CCC(=O)Nc3cccc(C)c3)n2)cc1	n	27	n	n	100	n
CN1CCc2nc(NC(=O)c3cccc(OC(F)F)c3)sc2C1	n	27	n	n	n	n
COc1ccc([C@@H]2[C@@H]3C(=O)N(C(C)(C)C)C(=O)[C@@H]3[C@]3(CC(C)C)C(=O)N(c4ccc(C(F)(F)F)cc4)C(=O)N23)cc1	n	n	n	n	n	n

Source: PubChem
